High-throughput results from PubChem BioAssay.
Sampled rows, rich in hits. Any-hit rate of the full collection: about 3.4%.
TEAD-YAP inh: TEAD-YAP interaction inhibition; HEK-TIYL cells, TEAD-Gal4/YAP UAS-luciferase luminescence; inhibition, % at 9.12 µM; 1.4% of 640,000 active; AID 1259422; in the data active means inhibition above about 32%;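 further: 0% = median of test compound wells and 100% = reference inhibitor wells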
MITF inh: blocks human microphthalmia-associated transcription factor | AlphaScreen MITF homodimerization, bead proximity signal | inhibition, % at 2.6 µM | 0.91% of 650,000 active | AID 1259374; in the data active means inhibition above about 50%;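 further: 0% = vehicle wells with protein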
GPR151 ag: activates the human receptor GPR151; activation, % at 11.2 µM; PathHunter beta-arrestin GPR151 cells, luminescence; 1% of 650,000 active; in the data active means activation above about 4.9%;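 further: 0% = median of compound wells and 100% = cells with positive control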
FBW7 act: activators of human E3 ligase FBW7. Q969H0. AlphaScreen FBW7–phospho-cyclin E peptide binding, activator screen. normalized activity (activation), % at 26.1 µM. 0.13% of 650,000 active. AID 1259310; in the data active means normalized activity above about 1.9%;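 further: purified mutant Fbw7 with reduced substrate affinity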
GPR151 confirm: confirmation of human GPR151 activators. shares compounds with GPR151 ag. GPR151 PathHunter beta-arrestin cells, luminescence, 90 min; % of EA-reagent control over plate median. activation, % at 11.2 µM. 6,700 tested, under 10 active;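 active means mean percent activation across replicates above the confirmation screen cutoff of 4.91%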
GPR119 counter: activates human GPR119 in a GPR151 counter-screen | 0.3% of 6,700 active | shares compounds with GPR151 ag | GPR119 PathHunter beta-arrestin cells, luminescence, 90 min; 0 = compound-well median, 100 = enzyme-acceptor control | AID 1508611 | activation, % at 11.2 µM;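 active means mean percent activation in the counterscreen above 29.09%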;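 further: counterscreen on off-target GPR119 to flag nonselective hits from the GPR151 activator screen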
Target sequence (Q8TDV5 whole entry, looked up): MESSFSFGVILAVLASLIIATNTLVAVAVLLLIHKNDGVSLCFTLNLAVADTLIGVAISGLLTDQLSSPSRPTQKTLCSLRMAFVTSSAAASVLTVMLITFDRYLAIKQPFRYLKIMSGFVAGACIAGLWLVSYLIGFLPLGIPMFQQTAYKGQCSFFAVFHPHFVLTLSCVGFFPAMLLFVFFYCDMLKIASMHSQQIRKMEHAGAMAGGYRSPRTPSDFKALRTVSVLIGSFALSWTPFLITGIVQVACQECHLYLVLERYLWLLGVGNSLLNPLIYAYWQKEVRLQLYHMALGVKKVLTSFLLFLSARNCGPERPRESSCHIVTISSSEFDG
The depositor's hits bear a star; ! = repeats disagree.

How did O=C(O)c1ccc(Nn2c(=S)[nH]c3ccccc3c2=O)cc1 do in these assays?
TEAD-YAP inh: -1; MITF inh: 5; GPR151 ag: 5.0*; FBW7 act: 0; GPR151 confirm: 0; GPR119 counter: -12

How did Cc1ccccc1CNC(=O)CN(c1cc(C(F)(F)F)ccc1Cl)S(C)(=O)=O do in these assays?
TEAD-YAP inh: -17; MITF inh: 3; GPR151 ag: 0; FBW7 act: 0

Results for CCS(=O)(=O)N1CCN(Cc2ccc(OC)cc2OC)CC1 ?
TEAD-YAP inh: 7; MITF inh: 42; GPR151 ag: 0; FBW7 act: 0

What do the screens show for `Cc1cc(C(=O)Nc2sc3c(c2C#N)CCC(C)C3)cs1` (centres undefined)?
TEAD-YAP inh: -65; MITF inh: -1; GPR151 ag: 8.3*; FBW7 act: 0; GPR151 confirm: 0; GPR119 counter: -11

What do the screens show for `CSC1=N/C(=C/c2ccsc2)C(=O)N1c1ccccc1`?
TEAD-YAP inh: -88; MITF inh: 9; GPR151 ag: 1; FBW7 act: 0

Results for Cc1ccc(NC(=O)CSc2nnc(NC(=O)COc3ccc(Cl)cc3)s2)cc1 ?
TEAD-YAP inh: 1; MITF inh: 11; GPR151 ag: 0; FBW7 act: 0

Results for O=C1OC(c2ccccc2Br)=N/C1=C\c1ccc(I)cc1 ?
TEAD-YAP inh: 6; MITF inh: 13; GPR151 ag: 5.3*; FBW7 act: 0; GPR151 confirm: -1; GPR119 counter: -11

What do the screens show for `COc1ccc(CN2CCN(Cc3ccc(SC)cc3)CC2)c(OC)c1OC`?
TEAD-YAP inh: 14; MITF inh: 27; GPR151 ag: 0; FBW7 act: 0

What do the screens show for `Cc1ccc(-c2nc(-c3ccccc3)c(-c3ccc(C(=O)c4ccccc4)cc3)[nH]2)cc1`?
TEAD-YAP inh: -6; MITF inh: -6; GPR151 ag: 9.6*; FBW7 act: 0; GPR151 confirm: 1; GPR119 counter: 20

How did O=C(NCc1ccccc1)c1cc2cc([N+](=O)[O-])ccc2oc1=O do in these assays?
TEAD-YAP inh: -2; MITF inh: 0; GPR151 ag: 13*; FBW7 act: 0; GPR151 confirm: 0; GPR119 counter: 4

How did COc1ccc(-c2nc(NCCN3CCOCC3)c3ncn(C(C)C)c3n2)cc1 do in these assays?
TEAD-YAP inh: 1; MITF inh: -4; GPR151 ag: 1; FBW7 act: 0

What do the screens show for `Cn1c(=O)cc(N2CCCC2)n(Cc2ccc(F)cc2F)c1=O`?
TEAD-YAP inh: 1; MITF inh: 10; GPR151 ag: -1; FBW7 act: 0

What do the screens show for `COC(=O)C(Cc1cc(Cl)ccc1Cl)SC#N` (centres undefined)?
TEAD-YAP inh: -3; MITF inh: 23; GPR151 ag: 9.7*; FBW7 act: 0; GPR151 confirm: -1; GPR119 counter: -12

How did COc1ccccc1C(=O)OCC(=O)c1ccc([N+](=O)[O-])cc1 do in these assays?
TEAD-YAP inh: -7; MITF inh: 6; GPR151 ag: -1; FBW7 act: 0

How did O=C(NCc1ccccc1Cl)c1csc(Nc2ccccn2)n1 do in these assays?
TEAD-YAP inh: -27; MITF inh: 9; GPR151 ag: -1; FBW7 act: 0

How did COc1ccc(-c2noc(N3CCC(C(=O)NCc4ccc5c(c4)OCO5)CC3)n2)cc1 do in these assays?
TEAD-YAP inh: 0; MITF inh: 9; GPR151 ag: 7.9*; FBW7 act: 0; GPR151 confirm: 0; GPR119 counter: 3

Results for C/C(=N\Nc1cc(N2CCOCC2)nc(C)n1)c1cccc([N+](=O)[O-])c1 ?
TEAD-YAP inh: -9; MITF inh: 9; GPR151 ag: 5.2*; FBW7 act: 0; GPR151 confirm: 1; GPR119 counter: 4

What do the screens show for `CC(NS(=O)(=O)c1cc(Cl)ccc1Cl)C(=O)Nc1cccc([N+](=O)[O-])c1` (centres undefined)?
TEAD-YAP inh: 6; MITF inh: 0; GPR151 ag: 7.7*; FBW7 act: 0; GPR151 confirm: 1; GPR119 counter: 7

What do the screens show for `O=C(CCS(=O)(=O)c1cc2c(cc1Cl)NC(=O)CO2)Nc1ccc(F)cc1F`?
TEAD-YAP inh: -3; MITF inh: 7; GPR151 ag: 5.5*; FBW7 act: 0; GPR151 confirm: -1; GPR119 counter: -14

Results for Cc1ccc(S(=O)(=O)Nc2ccc(Cl)c([N+](=O)[O-])c2)cc1 ?
TEAD-YAP inh: -9; MITF inh: 12; GPR151 ag: 6.3*; FBW7 act: 0; GPR151 confirm: -1; GPR119 counter: 2

How did COc1ccc(NC(=O)Cc2ccccc2[N+](=O)[O-])cc1OC do in these assays?
TEAD-YAP inh: -24; MITF inh: 5; GPR151 ag: 6.5*; FBW7 act: 1; GPR151 confirm: 0; GPR119 counter: 8

Results for O=C(Nc1cc(=O)[nH]c(=O)[nH]1)c1ccccc1[N+](=O)[O-] ?
TEAD-YAP inh: 6; MITF inh: 8; GPR151 ag: 1; FBW7 act: 0

Results for CC(C)OCCCNCC(O)COc1ccc(C(=O)c2ccccc2)cc1 (centres undefined) ?
TEAD-YAP inh: 14; MITF inh: 17; GPR151 ag: -1; FBW7 act: 0

Results for COc1cc([N+](=O)[O-])ccc1NC(=O)Nc1ccc(Oc2ccccc2)cc1 ?
TEAD-YAP inh: 0; MITF inh: 2; GPR151 ag: 1; FBW7 act: 0

Results for Cc1ccc(Nc2nc(N(C)C)nc3c2cnn3C)cc1C ?
TEAD-YAP inh: -10; MITF inh: 10; GPR151 ag: 6.2*; FBW7 act: 0; GPR151 confirm: 3; GPR119 counter: 9

How did Cc1c(C(C)NC(=O)C[n+]2cc(=O)o[nH]2)cnn1-c1cccc2ccccc12 (centres undefined) do in these assays?
TEAD-YAP inh: 13; MITF inh: 12; GPR151 ag: -1; FBW7 act: 0

What do the screens show for `O=C1/C(=C/c2cccnc2)CC/C1=C\c1cccnc1`?
TEAD-YAP inh: 16; MITF inh: 1; GPR151 ag: 6.5*; FBW7 act: 0; GPR151 confirm: 1; GPR119 counter: 4

Results for CN1C(=O)N(C)c2cccc3cccc1c23 ?
TEAD-YAP inh: -17; MITF inh: 1; GPR151 ag: -1; FBW7 act: 0

Results for COc1ccc(-c2nc3n(n2)C(c2ccc(O)cc2)C2=C(CC(C)(C)CC2=O)N3)cc1 (centres undefined) ?
TEAD-YAP inh: -5; MITF inh: 8; GPR151 ag: 1; FBW7 act: 0
